From the supplement of paper PMC10849652
About 7,900 targets were measured; listed, in parts, are those with a hit and a random draw of the rest. About 0.6% of all pairs of compound and target were hits. A number with no mark means an inactive call.

How the values were obtained:
Assay in all cases: log2 fold change, soluble protein after heating vs DMSO (PISA); higher = thermal stabilisation; K562 cells, 10 uM, 30 min; active = over 0.2 and 3.5 SD of the protein, either way, in both replicates (recomputed)
[1] = compound: CN1CCN(CCOc2cc(OC3CCOCC3)c3c(Nc4c(Cl)ccc5c4OCO5)ncnc3c2)CC1 [saracatinib]
In short: (§1)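 K562 cells at 2×10^6 cells/mL were treated with 10 μM compound for 30 min. Aliquots were heated for 3 min across 48°C-58°C, pooled, and extracted in PBS with 0.5% NP-40 at 4°C; soluble protein was the supernatant after 21,000xg for 90 min. Soluble protein was quantified by TMTpro 16plex LC-MS/MS with channel sums equalised, and reported as log2 fold change in thermal stability against DMSO controls, with values from duplicates.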

[2] = compound: CN1CCN(c2nc(C3=C(c4c[nH]c5ccccc45)C(=O)NC3=O)c3ccccc3n2)CC1 [sotrastaurin]
In short: as §1

[3] = compound: CN1CC[C@H](c2c(O)cc(O)c3c(=O)cc(-c4ccccc4Cl)oc23)[C@H](O)C1 [alvocidib]
In short: as §1

[4] = compound: CN1CCc2c(c3ccccc3n2Cc2ccc(C(=O)NO)cc2)C1 [Tubastatin A]
In short: as §1

[5] = compound: CNC(=O)C1=CC=CC=C1NC2=NC(=NC=C2Cl)NC3=C(C=C(C=C3)N4CCOCC4)OC
In short: as §1

[6] = compound: CNC(=O)c1ccc(Nc2ncc(C(F)(F)F)c(NCc3nccnc3N(C)S(C)(=O)=O)n2)cc1 [defactinib]
In short: as §1

[7] = compound: CNCc1ccc(-c2[nH]c3cc(F)cc4c3c2CCNC4=O)cc1 [rucaparib]
In short: as §1

[8] = compound: CNc1nc(-c2ccc3c(N)n[nH]c3c2)cc(N2C[C@@H](C(=O)NC3CCCCC3)CC[C@H]2C)n1
In short: as §1

[9] = compound: COC(=O)N[C@@H](C)CNc1nccc(-c2cn(C(C)C)nc2-c2cc(Cl)cc(NS(C)(=O)=O)c2F)n1 [encorafenib]
In short: as §1

[10] = compound: COC(=O)[C@H](CCSC)NC(=O)C1=C(C=C(C=C1)NC[C@H](CS)N)C2=CC=CC=C2
In short: as §1

[11] = compound: COC1=CC=C(C=C1)CN2C=CC3=C2C=C(C=C3)C(=O)NO
In short: as §1

[12] = compound: CON(C)C(=O)N1N=C(c2cc(F)ccc2F)S[C@@]1(CCCN)c1ccccc1 [filanesib]
In short: as §1

[13] = compound: CO[C@H]1C[C@@H]2CC[C@@H](C)[C@@](O)(O2)C(=O)C(=O)N2CCCC[C@H]2C(=O)O[C@H]([C@H](C)C[C@@H]2CC[C@H](n3cnnn3)[C@H](OC)C2)CC(=O)[C@H](C)/C=C(\C)[C@@H](O)[C@@H](OC)C(=O)[C@H](C)C[C@H](C)/C=C/C=C/C=C/1C [zotarolimus]
In short: as §1

[14] = compound: COc1cc(C(=O)O)ccc1NC(=O)[C@@H]1N[C@@H](CC(C)(C)C)[C@](C#N)(c2ccc(Cl)cc2F)[C@H]1c1cccc(Cl)c1F [idasanutlin]
In short: as §1

[15] = compound: COc1cc(Nc2ncc3c(n2)-c2ccc(Cl)cc2C(c2c(F)cccc2OC)=NC3)ccc1C(=O)O [alisertib]
In short: as §1

[16] = compound: COc1cc2nc(-c3cc(F)ccc3O)nc(N[C@@H]3CNC[C@H]3C(C)(C)O)c2cc1OC
In short: as §1

[17] = compound: COc1cc2ncnc(Nc3ccc(F)c(Cl)c3)c2cc1OCCCN1CCOCC1 [gefitinib]
In short: as §1

[18] = compound: COc1cccc2cc(-c3nc([C@H]4CC[C@H](C(=O)O)CC4)n4ncnc(N)c34)[nH]c12
In short: as §1

[19] = compound: CS(=O)(=O)CCNCc1ccc(-c2ccc3ncnc(Nc4ccc(OCc5cccc(F)c5)c(Cl)c4)c3c2)o1 [lapatinib]
In short: as §1

[20] = compound: CS(=O)(=O)N1CCN(Cc2cc3nc(-c4cccc5[nH]ncc45)nc(N4CCOCC4)c3s2)CC1 [pictilisib]
In short: as §1

UniProt P41091, sequence (P41091 whole entry, looked up): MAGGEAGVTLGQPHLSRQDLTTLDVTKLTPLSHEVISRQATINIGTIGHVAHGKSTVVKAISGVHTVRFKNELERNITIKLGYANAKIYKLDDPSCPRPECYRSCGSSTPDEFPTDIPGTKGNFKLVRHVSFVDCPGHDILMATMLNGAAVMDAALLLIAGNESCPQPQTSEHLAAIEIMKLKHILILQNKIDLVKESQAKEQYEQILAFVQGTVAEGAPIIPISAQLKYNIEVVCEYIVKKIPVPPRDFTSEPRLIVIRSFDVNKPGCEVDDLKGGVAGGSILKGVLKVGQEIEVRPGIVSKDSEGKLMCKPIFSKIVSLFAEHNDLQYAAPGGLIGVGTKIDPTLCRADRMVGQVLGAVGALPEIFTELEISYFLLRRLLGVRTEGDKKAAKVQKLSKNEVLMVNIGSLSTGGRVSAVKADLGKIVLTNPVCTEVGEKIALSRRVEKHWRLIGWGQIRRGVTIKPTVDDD
UniProt P53634, sequence (P53634 whole entry, looked up): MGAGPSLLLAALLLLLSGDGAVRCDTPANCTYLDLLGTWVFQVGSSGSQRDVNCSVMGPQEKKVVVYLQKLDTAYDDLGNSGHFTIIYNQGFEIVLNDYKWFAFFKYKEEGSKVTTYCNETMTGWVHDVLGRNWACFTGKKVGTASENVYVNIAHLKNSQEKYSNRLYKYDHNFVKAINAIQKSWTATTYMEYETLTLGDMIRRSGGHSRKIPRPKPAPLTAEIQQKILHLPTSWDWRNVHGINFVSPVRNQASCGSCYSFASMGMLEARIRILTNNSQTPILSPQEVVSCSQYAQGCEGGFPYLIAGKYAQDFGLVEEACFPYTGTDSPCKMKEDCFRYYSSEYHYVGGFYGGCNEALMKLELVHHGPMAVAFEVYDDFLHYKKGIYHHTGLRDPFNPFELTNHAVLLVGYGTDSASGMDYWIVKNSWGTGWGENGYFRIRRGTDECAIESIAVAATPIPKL
UniProt Q9H2U1, sequence (Q9H2U1 whole entry, looked up): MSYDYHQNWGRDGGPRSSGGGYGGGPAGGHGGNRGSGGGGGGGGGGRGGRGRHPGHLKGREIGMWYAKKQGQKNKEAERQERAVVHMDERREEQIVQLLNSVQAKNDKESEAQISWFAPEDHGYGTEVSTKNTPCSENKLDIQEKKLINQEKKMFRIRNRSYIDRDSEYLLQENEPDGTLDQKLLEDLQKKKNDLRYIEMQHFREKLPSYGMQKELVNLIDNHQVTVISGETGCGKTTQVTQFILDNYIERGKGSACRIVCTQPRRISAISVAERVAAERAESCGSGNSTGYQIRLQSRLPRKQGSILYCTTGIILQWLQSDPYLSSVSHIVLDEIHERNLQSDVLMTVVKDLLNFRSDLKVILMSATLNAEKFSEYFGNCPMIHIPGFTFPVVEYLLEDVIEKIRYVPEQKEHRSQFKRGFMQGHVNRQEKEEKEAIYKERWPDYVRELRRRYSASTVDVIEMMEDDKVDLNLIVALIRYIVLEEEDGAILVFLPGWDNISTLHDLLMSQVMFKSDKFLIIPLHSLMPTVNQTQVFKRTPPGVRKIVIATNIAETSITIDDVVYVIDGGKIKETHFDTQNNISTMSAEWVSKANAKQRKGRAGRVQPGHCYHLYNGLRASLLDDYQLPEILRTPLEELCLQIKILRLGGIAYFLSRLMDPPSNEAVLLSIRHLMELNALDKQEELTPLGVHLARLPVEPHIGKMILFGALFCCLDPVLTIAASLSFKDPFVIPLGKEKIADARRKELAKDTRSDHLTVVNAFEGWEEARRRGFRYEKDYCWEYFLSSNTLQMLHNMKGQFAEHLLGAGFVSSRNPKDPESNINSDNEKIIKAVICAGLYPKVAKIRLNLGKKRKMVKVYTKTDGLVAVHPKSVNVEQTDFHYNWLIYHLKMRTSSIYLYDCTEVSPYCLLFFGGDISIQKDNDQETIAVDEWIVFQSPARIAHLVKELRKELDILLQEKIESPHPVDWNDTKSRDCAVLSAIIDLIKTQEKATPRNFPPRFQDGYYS
UniProt Q9UJU6, sequence (Q9UJU6 whole entry, looked up): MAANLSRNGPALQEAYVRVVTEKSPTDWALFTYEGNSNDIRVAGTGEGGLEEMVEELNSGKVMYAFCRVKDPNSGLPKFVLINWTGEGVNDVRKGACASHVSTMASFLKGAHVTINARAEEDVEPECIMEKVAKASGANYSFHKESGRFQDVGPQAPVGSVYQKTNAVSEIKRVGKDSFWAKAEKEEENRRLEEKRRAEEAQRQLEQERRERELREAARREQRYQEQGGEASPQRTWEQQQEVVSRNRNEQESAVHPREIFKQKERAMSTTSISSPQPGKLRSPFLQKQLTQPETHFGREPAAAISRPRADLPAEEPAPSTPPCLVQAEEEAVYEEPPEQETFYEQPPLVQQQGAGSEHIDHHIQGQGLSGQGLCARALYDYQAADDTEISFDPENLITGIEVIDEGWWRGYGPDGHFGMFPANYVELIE
UniProt P39880, sequence (P39880 whole entry, looked up): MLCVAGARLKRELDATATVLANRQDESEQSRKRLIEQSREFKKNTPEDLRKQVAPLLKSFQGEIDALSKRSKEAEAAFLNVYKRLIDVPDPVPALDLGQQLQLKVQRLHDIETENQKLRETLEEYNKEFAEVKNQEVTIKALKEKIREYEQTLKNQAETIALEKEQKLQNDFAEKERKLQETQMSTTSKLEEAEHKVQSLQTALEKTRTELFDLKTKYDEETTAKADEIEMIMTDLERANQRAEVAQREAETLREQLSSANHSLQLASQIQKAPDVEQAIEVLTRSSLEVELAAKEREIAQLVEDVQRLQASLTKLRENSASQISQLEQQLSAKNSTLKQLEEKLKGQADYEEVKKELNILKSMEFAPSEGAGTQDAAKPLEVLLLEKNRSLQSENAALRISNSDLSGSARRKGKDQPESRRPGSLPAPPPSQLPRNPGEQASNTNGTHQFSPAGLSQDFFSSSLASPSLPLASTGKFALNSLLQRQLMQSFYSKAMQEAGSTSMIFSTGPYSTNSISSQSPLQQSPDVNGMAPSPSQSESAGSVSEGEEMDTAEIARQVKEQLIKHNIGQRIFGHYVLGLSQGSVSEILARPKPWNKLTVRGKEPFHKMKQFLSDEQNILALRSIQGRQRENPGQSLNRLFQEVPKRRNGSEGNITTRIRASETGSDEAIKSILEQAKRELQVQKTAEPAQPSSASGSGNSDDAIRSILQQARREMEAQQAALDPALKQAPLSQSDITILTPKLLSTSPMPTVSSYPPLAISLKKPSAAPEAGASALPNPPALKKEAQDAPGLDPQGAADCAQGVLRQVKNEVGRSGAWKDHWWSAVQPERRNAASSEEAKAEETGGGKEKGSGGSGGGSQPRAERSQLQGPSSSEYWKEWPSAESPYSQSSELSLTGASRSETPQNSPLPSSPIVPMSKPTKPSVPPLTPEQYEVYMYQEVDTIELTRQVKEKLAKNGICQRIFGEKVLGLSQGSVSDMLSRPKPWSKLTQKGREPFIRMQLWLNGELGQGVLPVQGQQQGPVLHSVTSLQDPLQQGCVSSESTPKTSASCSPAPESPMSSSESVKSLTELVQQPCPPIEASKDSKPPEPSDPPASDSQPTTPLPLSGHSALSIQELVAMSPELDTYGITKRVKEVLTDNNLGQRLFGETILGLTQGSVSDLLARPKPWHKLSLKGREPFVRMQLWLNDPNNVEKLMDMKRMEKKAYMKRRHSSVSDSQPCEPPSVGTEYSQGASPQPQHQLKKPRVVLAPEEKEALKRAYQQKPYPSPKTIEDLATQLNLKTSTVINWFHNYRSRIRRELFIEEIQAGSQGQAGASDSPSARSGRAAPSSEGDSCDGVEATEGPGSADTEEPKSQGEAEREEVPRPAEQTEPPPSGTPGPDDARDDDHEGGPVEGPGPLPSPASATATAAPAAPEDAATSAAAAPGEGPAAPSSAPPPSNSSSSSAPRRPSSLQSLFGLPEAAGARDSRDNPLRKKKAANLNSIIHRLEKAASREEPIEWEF
UniProt O00148, sequence (O00148 whole entry, looked up): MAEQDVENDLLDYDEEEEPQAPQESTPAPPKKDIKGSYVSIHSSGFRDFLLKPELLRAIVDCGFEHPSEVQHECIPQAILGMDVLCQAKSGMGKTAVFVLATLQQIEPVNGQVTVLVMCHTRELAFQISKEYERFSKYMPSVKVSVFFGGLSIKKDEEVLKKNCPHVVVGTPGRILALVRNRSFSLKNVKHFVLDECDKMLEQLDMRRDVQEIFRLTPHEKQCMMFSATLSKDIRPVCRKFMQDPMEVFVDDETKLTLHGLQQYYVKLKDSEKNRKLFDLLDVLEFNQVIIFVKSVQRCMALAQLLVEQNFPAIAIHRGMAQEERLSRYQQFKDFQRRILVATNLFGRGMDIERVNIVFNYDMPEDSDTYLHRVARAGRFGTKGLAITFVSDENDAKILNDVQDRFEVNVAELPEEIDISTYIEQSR
UniProt P29692, sequence (P29692 whole entry, looked up): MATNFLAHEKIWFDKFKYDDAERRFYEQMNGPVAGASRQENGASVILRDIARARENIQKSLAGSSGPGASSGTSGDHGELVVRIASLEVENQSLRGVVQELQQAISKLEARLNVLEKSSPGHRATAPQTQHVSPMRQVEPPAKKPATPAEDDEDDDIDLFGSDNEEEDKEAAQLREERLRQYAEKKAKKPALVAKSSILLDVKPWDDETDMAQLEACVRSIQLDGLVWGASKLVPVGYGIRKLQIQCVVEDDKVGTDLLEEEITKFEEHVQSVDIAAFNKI
UniProt P07711, sequence (P07711 whole entry, looked up): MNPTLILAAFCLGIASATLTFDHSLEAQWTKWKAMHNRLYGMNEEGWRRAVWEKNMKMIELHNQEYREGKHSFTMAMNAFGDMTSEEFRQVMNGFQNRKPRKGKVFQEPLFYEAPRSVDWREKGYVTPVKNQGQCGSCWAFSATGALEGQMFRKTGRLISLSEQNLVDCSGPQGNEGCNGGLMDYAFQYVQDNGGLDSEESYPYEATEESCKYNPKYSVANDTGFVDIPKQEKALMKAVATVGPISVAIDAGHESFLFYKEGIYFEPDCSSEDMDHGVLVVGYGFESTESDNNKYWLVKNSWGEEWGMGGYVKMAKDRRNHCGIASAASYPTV

Target | log2 fold change [1] | log2 fold change [2] | log2 fold change [3] | log2 fold change [4] | log2 fold change [5] | log2 fold change [6] | log2 fold change [7] | log2 fold change [8] | log2 fold change [9] | log2 fold change [10] | log2 fold change [11] | log2 fold change [12] | log2 fold change [13] | log2 fold change [14] | log2 fold change [15] | log2 fold change [16] | log2 fold change [17] | log2 fold change [18] | log2 fold change [19] | log2 fold change [20]
DHX36 (UniProt Q9H2U1) | -0.014 | 0.021 | 0.122 | 0.048 | -0.041 | 0.171 | 0.187 | 0.03 | 0.095 | 0.011 | 0.04 | 0.119 | 0.024 | 0.017 | 0.025 | 0.017 | -0.127 | 0.059 | 0.025 | -0.038
DDX39A (UniProt O00148) | 0.018 | -0.149 | -0.061 | 0.007 | -0.143 | -0.213 | 0.111 | -0.041 | -0.016 | -0.032 | 0.135 | -0.021 | -0.017 | -0.093 | 0.066 | -0.16 | -0.015 | -0.028 | -0.007 | 0.012
EEF1D isoform 2 (UniProt P29692) | -0.04 | -0.03 | 0 | 0.001 | 0.107 | -0.011 | 0.053 | 0.017 | 0.078 | -0.013 | -0.038 | 0.034 | 0.036 | -0.042 | -0.016 | 0.028 | 0.028 | -0.011 | 0.022 | -0.01
EVC2 (UniProt Q86UK5) | -0.151 | 0.067 | 0.031 | -0.033 | -0.035 | -0.065 | 0.065 | 0.035 | 0.002 | 0.073 | -0.073 | -0.142 | -0.039 | 0.053 | -0.066 | -0.146 | 0.09 | 0.016 | -0.224 | -0.194
CTSC (UniProt P53634) | 0.03 | 0.046 | 0.074 | -0.015 | 0.052 | 0.035 | 0.031 | -0.005 | -0.082 | 0.007 | 0.019 | -0.065 | 0.001 | -0.024 | 0.021 | -0.04 | 0.036 | 0.026 | -0.031 | 0.083
CTSL (UniProt P07711) | 0.113 | 0.05 | 0.085 | 0.038 | 0.024 | 0.032 | 0.049 | 0.018 | -0.008 | 0.02 | -0.143 | 0.316 (active) | -0.041 | 0.125 | -0.099 | 0.044 | 0.025 | 0.086 | 0.087 | 0.057
EEA1 (UniProt Q15075) | 0.07 | 0.013 | 0.013 | -0.014 | -0.014 | -0.033 | -0.035 | -0.026 | -0.047 | 0.007 | 0.041 | -0.012 | -0.028 | 0.017 | -0.031 | 0.002 | 0.007 | 0.036 | 0.021 | 0
EIF2S3 (UniProt P41091) | -0.016 | 0 | 0.057 | -0.006 | -0.02 | 0.114 | 0.124 | 0.033 | 0.04 | -0.002 | -0.028 | 0.119 | 0 | 0.07 | -0.068 | 0.002 | -0.033 | -0.07 | 0.004 | -0.027
ERCC6 (UniProt Q03468) | -0.006 | 0.169 | -0.04 | -0.093 | 0.126 | 0.016 | 0 | -0.085 | -0.088 | 0.055 | -0.067 | -0.268 | 0.102 | -0.14 | 0.102 | -0.002 | 0.026 | -0.042 | 0.077 | -0.04
EDC4 (UniProt Q6P2E9) | -0.023 | -0.109 | -0.167 | 0.016 | -0.163 | -0.148 | -0.012 | -0.099 | 0.113 | 0.005 | 0.018 | 0.106 | 0.001 | 0.044 | -0.028 | 0.062 | -0.004 | 0 | 0.007 | 0.006
EXOC4 (UniProt Q96A65) | -0.013 | -0.224 | -0.131 | 0.058 | -0.04 | -0.049 | 0.183 | 0.015 | 0.14 | 0.01 | 0.029 | 0.009 | 0.065 | -0.052 | -0.002 | 0.164 | 0.002 | -0.086 | 0.008 | -0.059
DBNL isoform 3 (UniProt Q9UJU6) | 0.04 | -0.014 | -0.07 | 0.009 | 0.01 | -0.106 | -0.1 | -0.05 | 0.061 | -0.004 | 0.096 | 0.006 | -0.018 | 0.02 | 0.025 | -0.002 | 0.021 | -0.016 | 0.016 | 0.027
CUX1 isoform 3 (UniProt P39880) | 0.002 | -0.003 | -0.02 | 0.021 | 0.012 | -0.065 | 0.037 | -0.062 | -0.018 | 0.01 | 0.068 | 0.001 | -0.002 | 0.012 | -0.047 | -0.024 | 0.009 | 0.008 | 0.013 | 0.054
DAB2 (UniProt P98082) | -0.044 | 0.009 | -0.084 | 0.139 | 0.031 | -0.026 | 0.043 | 0.05 | 0.077 | -0.13 | -0.009 | 0.079 | 0 | -0.055 | -0.081 | 0.155 | 0.024 | 0.011 | -0.005 | 0.071
DAG1 (UniProt Q14118) | -0.033 | 0.1 | -0.026 | -0.021 | -0.093 | -0.032 | -0.014 | 0.052 | 0.002 | 0.007 | 0.005 | 0.054 | -0.045 | -0.047 | -0.075 | 0.105 | 0.032 | 0.082 | -0.015 | 0.115
FAM50A (UniProt Q14320) | 0.11 | -0.119 | -0.064 | 0.029 | 0.056 | -0.203 | -0.027 | 0.08 | 0.055 | -0.023 | -0.019 | -0.008 | 0.026 | -0.025 | -0.003 | -0.026 | 0.039 | -0.025 | 0.022 | 0.056
